19 molecules from PubChem BioAssay (NCATS) can be followed below.

A short description of experiment [1]: Quantitative High-Throughput drug screen in 47 multiple myeloma cell lines against the NCATS MIPE library collection: EJM_DSMZ cell viability assay (AID 1918926; note: nearly all actives have a fitted effect of over 30% in size). Put shortly:
(§1)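 CellTiter-Glo luminescence (ATP) after 48 h compound exposure, 37C/5% CO2; 500 cells/well; MIPE 4.0 approved/investigational drugs pinned in; DMSO = 100%, media only = 0% viability.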

Experiment [2] is described as follows: Quantitative High-Throughput drug screen in 47 multiple myeloma cell lines against the NCATS MIPE library collection: ARP1_JJKsccF8 cell viability assay (AID 1918928; note: nearly all actives have a fitted effect of over 40% in size). In a few lines:
(§2)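 Cell viability inhibition in this qHTS is measured via ATP content (CellTiter-Glo) after 48 h drug exposure at 37 °C. Wells hold 500 cells; DMSO-treated wells define 100% and medium-only wells 0%.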

Experiment [3] is described as follows: Quantitative High-Throughput drug screen in 47 multiple myeloma cell lines against the NCATS MIPE library collection: KHM11_PLB cell viability assay (AID 1918962). Note: nearly all actives have a fitted effect of over 35% in size. In a few lines:
(§3)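 Steps: seed 500 cells per well; pin-transfer MIPE 4.0 library; incubate 48 h at 37C, 5% CO2, humidified; add CellTiter-Glo, 5 min room temperature; read luminescence.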

Experiment [4] can be described thus: Quantitative High-Throughput drug screen in 47 multiple myeloma cell lines against the NCATS MIPE library collection: JIM1_ECACC cell viability assay (AID 1918964). Put shortly: as §1
The nature of experiment [5]: Quantitative High-Throughput drug screen in 47 multiple myeloma cell lines against the NCATS MIPE library collection: ARD_JJKsccE7 cell viability assay (AID 1918929). Put shortly:
as §1

The nature of experiment [6]: Quantitative High-Throughput drug screen in 47 multiple myeloma cell lines against the NCATS MIPE library collection: Karpas620_DSMZ cell viability assay (AID 1918959). Note: nearly all actives have a fitted effect of over 30% in size. Put shortly: as §3
Experiment [7] in a line: Quantitative High-Throughput drug screen in 47 multiple myeloma cell lines against the NCATS MIPE library collection: JIM3_ECACC cell viability assay (AID 1918963; note: nearly all actives have a fitted effect of over 35% in size). Put shortly: as §3
The nature of experiment [8]: Quantitative High-Throughput drug screen in 47 multiple myeloma cell lines against the NCATS MIPE library collection: KMM1_JCRB cell viability assay (AID 1918960). Note: nearly all actives have a fitted effect of over 30% in size. In a few lines:
as §2

Experiment [9] in a line: Quantitative High-Throughput drug screen in 47 multiple myeloma cell lines against the NCATS MIPE library collection: Karpas417_ECACC cell viability assay (AID 1918961). The conditions noted are these: Karpas417 myeloma viability, CellTiter-Glo ATP luminescence, 48 h; viability (% of DMSO): at 45.8 µM (top of the series). In a few lines:
as §1
In general terms: ATP-based viability assays read luminescence as a measure of living cells.

Inconclusive results are not listed. The source made the active and inactive calls. Calls come from the whole dose curve; as a rule, active = well fitted curve in the direction sought with a large enough effect; inconclusive = small, poorly fitted or top-dose-only effect, or another doubt; inactive = no such curve, though single readings can be large; an effect the other way counts as inactive or inconclusive.
Potency is the fitted concentration of half-maximal effect.

For the molecule `CCc1ccc(C=C2SC(=S)NC2=O)cc1`, the Potency entry in experiment [1], in experiment [2], in [3] and in experiment [4] was “inactive” throughout.
As to `O=C(NC1CCOCC1)c1ccc(-c2cc(-c3cn[nH]c3-c3ccccn3)ccn2)cc1`, the Potency entry in [1], in experiment [2], in [6] and in experiment [7] was “inactive” throughout. Moreover, the Potency in experiment [5] was 0.0296 µM (active).
Consider `CC1(C)S[C@H]2[C@H](NC(=O)[C@@H](N)c3ccc(O)cc3)C(=O)N2[C@@H]1C(=O)O`, for which the Potency entry in [1] and in [7] was “inactive” throughout. The Potency in experiment [2] was 20.9 µM (active); in experiment [5] it was 4.69 µM (active); in experiment [6], 14.8 µM (active); in [8] it was 2.09 µM (active); in [9], 1.66 µM (active); in [4] it was 7.43 µM (active).
In the case of `O=C(Nc1ccccc1-c1cn2c(CN3CCNCC3)csc2n1)c1cnc2ccccc2n1`, the Potency in experiment [1] was 20.9 µM (active); in experiment [2], 23.5 µM (active); in experiment [3] it was 8.33 µM (active); in [7] it was 33.2 µM (active); in experiment [4], 2.96 µM (active). The Potency entry in experiment [5], in [6] and in [8] was “inactive” each time.
In the case of `O=C1C[C@@H](c2ccc(O)cc2)Oc2cc(O)cc(O)c21`, the Potency entry in [1], in [2], in experiment [6], in experiment [3], in experiment [7] and in [4] was “inactive” in each case.
Consider `CCOC(=O)O[C@]1(C(=O)OCCl)CC[C@@H]2[C@H]3CCC4=CC(=O)C=C[C@]4(C)[C@@H]3[C@@H](O)C[C@@]21C`, for which the Potency entry in [1], in [6], in experiment [3] and in experiment [7] was “inactive” throughout. Further, in experiment [2], the Potency was 0.0372 µM (active). Also, the viability (% of DMSO) in experiment [9] was 78.2% (active).
As for `Oc1ccc(C2=Cc3ccc(O)cc3OC2)cc1`, the Potency in experiment [1] is 2.35 µM (active); in experiment [2] it was 4.18 µM (active); in [5], 1.66 µM (active); in experiment [8], 2.64 µM (active); in experiment [9], 2.64 µM (active); in experiment [3], 5.26 µM (active). In experiment [4], the Potency was 3.32 µM (active).
For the molecule `CC=CC[C@@H](C)C(=O)[C@H]1C(=O)N[C@@H](C(C)C)C(=O)N(C)CC(=O)N(C)[C@@H](CC(C)C)C(=O)N[C@@H](C(C)C)C(=O)N(C)[C@@H](CC(C)C)C(=O)N[C@@H](C)C(=O)N[C@H](C)C(=O)N(C)[C@@H](CC(C)C)C(=O)N(C)[C@@H](CC(C)C)C(=O)N(C)[C@@H](C(C)C)C(=O)N1C`, the Potency entry in [1] was “inactive”. The Potency in [2] was 18.7 µM (active); in experiment [7], 23.5 µM (active).
For the molecule `CC(C)C[C@H](CC(=O)O)C(=O)N[C@@H](Cc1c[nH]c2ccccc12)C(=O)N[C@@H](C)c1ccccc1`, the Potency result in [1], in experiment [2], in experiment [6], in experiment [8] and in experiment [3] was “inactive” in each case.
Take `CC1(C)CCC2=C(O1)c1ccccc1C(=O)C2=O`: the Potency in experiment [1] is 20.9 µM (active); in experiment [2] it was 18.7 µM (active); in experiment [6], 2.96 µM (active); in experiment [7], 18.7 µM (active). Further, the Potency result in [5] is “inactive”.
`CC=CC(=O)N(CC)c1ccccc1C`: the Potency result in experiment [1], in experiment [5], in experiment [6], in experiment [8], in experiment [3] and in experiment [4] was “inactive” each time. The Potency in experiment [2] was 5.26 µM (active).
Turning to `Cc1cnc(C(=O)O)c[n+]1[O-]`, the Potency entry in [1], in [5], in [6], in experiment [8], in experiment [9] and in [3] was “inactive” throughout.
For the molecule `NS(=O)(=O)c1ccc(NC2=CC(=O)c3ccccc3C2=O)cc1`, in experiment [1], the Potency result was “inactive”. Also, the Potency was 2.64 µM (active) in experiment [2], 2.64 µM (active) in experiment [5], 1.66 µM (active) in [6] and 18.7 µM (active) in experiment [7].
For the molecule `O=c1cc(-c2ccccc2)oc2cc(O)c(O)c(O)c12`, the Potency entry in [1], in experiment [5], in experiment [6] and in experiment [8] was “inactive” each time.
With `CC(C)C(=O)Oc1ccc(CO)cc1[C@H](CCN(C(C)C)C(C)C)c1ccccc1`, the Potency result in [1], in experiment [2], in experiment [5], in experiment [6], in experiment [8] and in experiment [9] was “inactive” in each case. Besides, the Potency entry in [7] and in [4] was “inactive” throughout.
As to `CC(=O)O[C@]1(C(C)=O)CC[C@@H]2[C@@H]3C[C@H](C)C4=CC(=O)CC[C@]4(C)[C@H]3CC[C@@]21C`, the figures for the Potency in experiment [1], in experiment [2] and in experiment [8] were 20.9 µM (active), 26.4 µM (active) and 4.69 µM (active), respectively. Moreover, the Potency entry in [6], in [3], in experiment [7] and in [4] was “inactive” throughout.
In the case of `CCC(CC)[C@H](NC(C)=O)[C@@H]1[C@H](O)[C@@H](C(=O)O)C[C@@H]1N=C(N)N`, the Potency entry in [1], in experiment [2], in experiment [5], in experiment [3] and in experiment [7] was “inactive” each time.
Take `Cc1ccc(C(=O)Nc2cccc(C(F)(F)F)c2)cc1Nc1nc(-c2cccnc2)nc2c1cnn2C`: the Potency was 18.7 µM (active) in [1], 10.5 µM (active) in [2] and 13.2 µM (active) in experiment [3]. Besides, the Potency result in experiment [5], in experiment [6], in experiment [8] and in [4] was “inactive” in each case.
Turning to `COc1ccc(-c2coc3cc(O)ccc3c2=O)cc1`, the Potency result in [1], in experiment [2], in experiment [5], in [6], in experiment [9] and in experiment [7] was “inactive” in each case. The Potency entry in [4] is “inactive”.
